Reference: PubChem BioAssay (NCATS)
Results filed as inconclusive are left out. Values without a mark were called inactive. Calls of active or inactive are those of the source. Calls come from the whole dose curve; as a rule, active = well fitted inhibition curve with a large enough effect; inconclusive = small, poorly fitted or top-dose-only effect; inactive = flat fitted curve, though single readings scatter.

test system: P93_24; assay: qHTS profiling for inhibitors of Plasmodium falciparum proliferation (AID 504749); note: nearly all actives have a fitted effect of over 60% in size;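 for activity, negative = inhibition: 0% = DMSO vehicle and full inhibition = artemisinin control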; conditions: P. falciparum in erythrocytes, SYBR Green DNA, 72 h; series mostly up to 28.7 µM; activity, negative = inhibition: at the top concentration
Procedure, shortened: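 Infected RBCs, 0.3% parasitemia/2.5% Hct final; cpd 72 h, 37 C, 5% CO2; lysis buffer with saponin/triton/SYBR Green I, o/n RT dark; FI 485/535; norm. to artemisinin (0.29 uM) and DMSO.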
Potency is the fitted concentration of half-maximal effect.

Going from CCCCCCCCCCCCCCCC(=O)OC[C@H](O)[C@H]1OC[C@@H](O)[C@@H]1O to CCCCCCCCCCCC(=O)OCC(O)C1OCC(O)C1O (configuration not stated), the “activity, negative = inhibition” value rises from -1.06% to 2.32%.

First: C[C@H]1OC(OC2C(O)[C@@H](O)C(OC3C(O)[C@@H](O)C(O)O[C@@H]3CO)O[C@@H]2CO)[C@H](O)C(O)C1N[C@H]1C=C(CO)[C@@H](O)[C@H](O)C1O (some centres not stated)
Second: NC[C@@H]1O[C@H](OC2[C@@H](CO)O[C@@H](OC3[C@H](O)[C@H](N)C[C@H](N)[C@H]3OC3O[C@H](CO)[C@@H](O)[C@H](O)[C@@H]3N)[C@H]2O)C(N)[C@H](O)[C@@H]1O (some centres not stated)
The “activity, negative = inhibition” value of the first is lower: 0.75% for the first, 12.9% for the second.

Going from CCN(CC)CC(=O)Nc1c(C)cc(C)cc1C to CN(C)CC/C=C1\c2ccccc2COc2ccc(CC(=O)O)cc21, the “activity, negative = inhibition” value rises from -15.3% to 2.57%.

First: NC(=O)c1ncn(C2OC(CO)C(O)C2O)c1N (configuration not stated)
Second: Nc1nc(F)nc2c1ncn2[C@@H]1O[C@H](CO)[C@@H](O)[C@H]1O
The “activity, negative = inhibition” value of the first is higher: 15.4% for the first, -4.34% for the second.

First: CC1(Cn2ccnn2)[C@H](C(=O)O)N2C(=O)C[C@H]2S1(=O)=O (some centres not stated)
Second: COc1cccc(OC)c1C(=O)NC1C(=O)N2C1SC(C)(C)C2C(=O)O (configuration not stated)
The “activity, negative = inhibition” value of the first is higher: 5.59% for the first, -3.93% for the second.

First: OCCN1CC(O)C(O)C(O)C1CO (configuration not stated)
Second: OCCOC[C@H]1O[C@H](OCCO)[C@H](OCCO)[C@@H](OCCO)[C@@H]1OCCO (tested in a mixture with another compound)
The “activity, negative = inhibition” value of the first is higher: 6.13% for the first, 5.42% for the second.

Compared with CC(CCC(=O)O)C1CCC2C3C(=O)C[C@@H]4CC(=O)CC[C@@]4(C)C3CC(=O)[C@]12C (some centres not stated), CC(=O)OCC(=O)[C@@]1(O)CCC2C3C[C@H](C)C4=CC(=O)C=CC4(C)C3C(O)CC21C (some centres not stated) is lower in “activity, negative = inhibition” value: -0.0405% for the first, -5.33% for the second.

First: O=C(OC[C@@H]1O[C@@](O)(COC(=O)c2cccnc2)[C@H](OC(=O)c2cccnc2)[C@H]1OC(=O)c1cccnc1)c1cccnc1
Second: Cc1ccc(S(=O)(=O)NC(=O)NC(C)Cc2ccccc2)cc1 (configuration not stated)
The “activity, negative = inhibition” value of the first is higher: 10.3% for the first, 7.15% for the second.

First: O=[N+]([O-])O[C@H]1CO[C@H]2[C@@H]1OC[C@H]2O
Second: CC1(C)OC[C@@H]2O[C@@]3(C(=O)O)OC(C)(C)O[C@@H]3[C@@H]2O1
The “activity, negative = inhibition” value of the first is lower: -5.55% for the first, 5.58% for the second.

Compared with C[S+](C)CC[C@H](N)C(=O)O, NC(=O)NC(CCC(=O)O)C(=O)O (configuration not stated) is higher in “activity, negative = inhibition” value: -5.31% for the first, 2.85% for the second.

Going from CC[C@@H]1/C=C(\C)C[C@H](C)C[C@H](OC)[C@H]2O[C@@](O)(C(=O)C(=O)N3CCCC[C@H]3C(=O)O[C@H](/C(C)=C/[C@@H]3CC[C@H](Cl)[C@H](OC)C3)[C@H](C)[C@@H](O)CC1=O)[C@H](C)C[C@@H]2OC to CC1OC(OC2CCC3(C)C(CCC4C3CC(O)C3(C)C(C5=CC(=O)OC5)CCC43O)C2)CC(O)C1OC1CC(O)C(OC2CC(O)C(OC3OC(CO)C(O)C(O)C3O)C(C)O2)C(C)O1 (configuration not stated), the “activity, negative = inhibition” value falls from 6.9% to -0.12%.

Going from NC(=O)C1CC2(NC(=O)NC2=O)c2cc(F)ccc2O1 (configuration not stated) to Cc1ccccc1N1C(=O)c2cc(N)ccc2N/C1=C\F, the “activity, negative = inhibition” value falls from 3.79% to -12.3%.

First: CN1[C@@H]2CC[C@@H]1CC(OC(=O)[C@H](CO)c1ccccc1)C2 (some centres not stated)
Second: O=C1C(I)=CC(=C(c2cc(I)c(O)c(I)c2)c2ccccc2C(=O)O)C=C1I
The “activity, negative = inhibition” value of the first is higher: 2.78% for the first, -15.3% for the second.

First: C/C1=C2/[N-]C(C(CC(N)=O)[C@@]2(C)CCC(=O)NCC(C)OP(=O)([O-])O[C@H]2[C@@H](O)[C@@H](n3cnc4cc(C)c(C)cc43)O[C@@H]2CO)[C@]2(C)N=C(/C(C)=C3N=C(/C=C4N=C1C(CCC(N)=O)C\4(C)C)[C@@H](CCC(N)=O)[C@]\3(C)CC(N)=O)[C@@H](CCC(N)=O)[C@]2(C)CC(N)=O.CC(=O)O.[Co] (some centres not stated)
Second: CC1(C)C2CC[C@]1(C)[C@@H](O)C2
The “activity, negative = inhibition” value of the first is lower: -4.85% for the first, -0.522% for the second.

In the case of CCCCC(=O)OCC(=O)[C@]1(O)Cc2c(O)c3c(c(O)c2[C@H](OC2CC(NC(=O)C(F)(F)F)C(O)C(C)O2)C1)C(=O)c1c(OC)cccc1C3=O (some centres not stated), the Potency is reported as 2000 nM (active).
For C[C@H]1[C@@H](OC(=O)CCC(=O)O)OC2OC3(C)CC[C@H]4[C@H](C)CC[C@@H]1[C@@]24OO3 (some centres not stated), the Potency was 2.2 nM (active).
For COc1cc2c(cc1O)CCN[C@@]21CS[C@H]2c3c(OC(C)=O)c(C)c4c(c3C(COC1=O)N1C2C2c3c(cc(C)c(OC)c3O)CC([C@@H]1O)N2C)OCO4 (some centres not stated), the Potency was 0.9 nM (active).
In the case of C[n+]1c2cc(N)ccc2cc2ccc(N)cc21, the Potency is reported as 562 nM (active).
In the case of CC[C@@]1(O)C[C@H](O[C@H]2C[C@@H](N(C)C)[C@@H](O[C@H]3C[C@@H](O)[C@@H](O[C@H]4CCC(=O)[C@@H](C)O4)[C@@H](C)O3)[C@@H](C)O2)c2c(cc3c(c2O)C(=O)c2c(O)cccc2C3=O)[C@H]1C(=O)OC, the Potency is reported as 316 nM (active).
With CCC(C(=O)O)C1OC(C(C)C(O)C(C)C(=O)C(CC)C2OC3(C=CC(O)C4(CCC(C)(C5CCC(O)(CC)C(C)O5)O4)O3)C(C)CC2C)C(C)CC1C (configuration not stated) the Potency was 178 nM (active).
COC1CC2CCC(C)[C@](O)(O2)C(=O)C(=O)N2CCCCC2C(=O)OC(C(C)CC2CCC(O)C(OC)C2)CC(=O)C(C)/C=C(/C)C(O)C(OC)C(=O)C(C)CC(C)C=CC=C/C=C\1C (some centres not stated) was tested, and the Potency was 1410 nM (active).
CN[C@H](C)CCC=C(C)C was tested, and the Potency was 251 nM (active).

In the case of CC(=O)N[C@H]1[C@H](O[C@@H]2c3ccc(c(Cl)c3)Oc3cc4cc(c3O[C@@H]3O[C@H](CO)[C@@H](O)[C@H](O)C3C)Oc3ccc(cc3Cl)C[C@H]3NC(=O)[C@@H](N)c5ccc(O)c(c5)Oc5cc(O)cc(c5)[C@H](NC3=O)C(=O)N[C@H]4C(=O)N[C@H]3C(=O)N[C@@H]2C(=O)N[C@@H](C(=O)O)c2cc(O)cc(O[C@H]4O[C@H](CO)[C@@H](O)C(O)[C@@H]4O)c2-c2cc3ccc2O)O[C@H](CO)[C@@H](O)[C@@H]1O (some centres not stated), the “activity, negative = inhibition” value is reported as 4.68% [at 12.8 µM].
